This note sets out measurements from PubChem BioAssay AID504894 (National Center for Advancing Translational Sciences (NCATS), 2011).

Molecules are shown by their SMILES. Out of some 330,000 compounds screened, fewer than 10 were called active. The call rests on the fitted dose curve; in most records, active means well fitted activation curve with a large enough effect; inconclusive means small, poorly fitted or top-dose-only effect, or another doubt; inactive means no such curve, though single readings can be large or run the other way. The list is a sample of the results.

The nature of this test: Activators of T cell receptors: qHTS campaign. The conditions noted are these: primary human leukocytes, anti-CD3, IL-2 HTRF, 48 h; series mostly up to 9.22 µM. The text has this:
Normally activation of naive T cells requires two signals. 1. A signal through the T cell receptor (TCR) which provides antigen specificity to the response. 2. Signals through co-stimulatory molecules, which are necessary for proliferation, survival and cytokine production. In the absence of co-stimulatory signals T cells are not effectively activated, and may even be rendered anergic or unresponsive to subsequent signaling. This lack of costimulation has been shown in multiple model systems to be a major factor in the limited strength and effectiveness of anti-tumor T cell responses. The goal of this project is to identify small molecule compounds that will stimulate T cell activation in the presence of TCR signaling but in the absence of co-stimulatory signals, thereby allowing activation of naive T cells in the absence of co-stimulation. Identification of such compounds would have clear experimental and clinical applications in instances where desirable antigen-specific immune responses are not generated due to a lack of co-stimulation, for example in the generation of anti-tumor responses. In collaboration between the National Cancer Institute and NIH Chemical Genomics Center, a high-throughput amenable screen was developed to discover small molecules that co-stimulate and activate human T cell receptors. The screen will be carried out using a novel homogeneous time resolved fluorescence energy transfer (HTRF) assay to measure production of the cytokine IL-2 by activated T cells and will be tested against the NIH Molecular Libraries Small Molecule Repository (MLSMR). NIH Chemical Genomics Center [NCGC] NIH Molecular Libraries Probe Centers Network [MLPCN] MLPCN Grant: MH090820-01 Assay Submitter (PI): Richard Hodes, National Cancer Institute, NIH
Primary human leukocytes are incubated with a-CD3 beads and compounds for 48 hr. The amount of secreted IL-2 is then assayed with a HTRF IL-2 kit. The presence of IL-2 cytokine captures the detection reagents and brings the a-IL-2-K and a-IL-2-d2 into close proximity. Upon excitation with 320nm light, the europium cryptate is capable of transferring energy to acceptor molecules within close proximity, resulting in acceptor molecule emission at 665nm.
On the technique in general: Quantitative high-throughput screening tests each substance at several concentrations.
Take `O=C(O)C1C2C=CC(O2)C1C(=O)Nc1ccccn1` (centres undefined): the result was inactive.

For `O=C(NCc1ccccc1)c1cccc(NC(=O)C2CCCCC2)c1`, the molecule was called inactive.

For `O=C(NCCc1ccccc1)c1cccc(NC(=O)c2ccccc2)c1`, the molecule was classed as inactive.

Turning to `CCOc1ccc(CCNC(=O)COC(=O)C2CCN(S(=O)(=O)c3ccccc3)CC2)cc1OCC`, the outcome was inactive.

As for `COc1ccc(-c2ccc3c(c2)[C@@H]2C[C@H](N(C)S(=O)(=O)c4ccccc4)[C@H]([C@H](C)O)C(=O)N2CC3)cc1`, the outcome was inactive.

For `Oc1c(CN2CCOCC2)ccc(CN2CCOCC2)c1O`, the molecule was classed as inactive.

For `COc1ccc(C2NCCCC2c2ccccc2)cc1` (centres undefined), the molecule was called inactive.

In the case of `O=C(NN=Cc1ccccc1)c1ccccc1`, the call was inactive.

As to `CCC1(C)COC(c2ccc(OC)c(OC)c2)OC1` (centres undefined), the outcome was inactive.

For `Cc1ccccc1N1CCN(C(=O)c2cccnc2)CC1`, the molecule was classed as inactive.

In the case of `CSCCC(NC(=O)COc1ccccc1)C(=O)N1CCN(c2cccc(C(F)(F)F)c2)CC1` (centres undefined), the result was inactive.

Regarding `O=S1(=O)CCOC[C@H](Cc2ccccc2)N1Cc1ccccc1Br`, the molecule was classed as inactive.

`CC(Nc1ccc([N+](=O)[O-])cc1[N+](=O)[O-])c1ccccc1` (centres undefined): the call was inactive.

Consider `NN=C(NN=Cc1ccccc1)c1ccccc1`, for which the result was inactive.

Consider `Cn1c(=S)sc2ccc3ccccc3c21`, for which the result was inactive.

Turning to `Nc1ncnc2c1cnn2C1CC(O)C(CO)O1` (centres undefined), the molecule was called inactive.

For the molecule `COc1ccc(CS(=O)/C(Cl)=C(/Cl)C(=O)Nc2ccc(OC)nc2)cc1` (centres undefined), the call was inactive.

As to `N=C1c2ccccc2-c2ccccc21`, the call was inactive.

For the molecule `C/C(=N\Nc1ccccc1)c1cccs1`, the call was inactive.

With `CCCCCCCCNS(=O)(=O)CCNC1CCCCC1`, the molecule was classed as inactive.

Take `O=S1(=O)CSCS(=O)(=O)C1`: the call was inactive.

`Cc1ccc(SCC(=O)N2CCN(c3ccc(F)cc3)CC2)cc1`: the molecule was called inactive.

Take `Cc1nc(Nc2ccccc2C)c2cnn(C)c2n1`: the molecule was called inactive.

In the case of `COc1ccc(NC(=O)/C(N=Nc2cccc(S(=O)(=O)Nc3ccc(SC(F)F)cc3)c2)=C(\C)O)cc1`, the result was inactive.

As for `O=C1CC[C@@H]2CC3(C[C@@H]4CCN1[C@H]24)Nc1cc([N+](=O)[O-])ccc1NC3=NC1CCCCC1` (some centres undefined), the result was inactive.

For `N#CC1=C(N)Oc2cc(N)ccc2C1c1ccccc1` (centres undefined), the molecule was called inactive.

As to `CN(CCc1ccccc1)C(=O)c1cccc(NC(=O)Cc2cccc(NC(=O)C3CCCN(C(=O)C4CCC4)C3)c2)c1` (centres undefined), the call was inactive.

In the case of `COc1ccc(Nc2ccc3ccccc3c2)cc1`, the result was inactive.

`COC1=NC2=NCCN2C(OC)=N1`: the call was inactive.
